Data published in PubChem BioAssay (NCATS).
Activity calls are given as the source filed them. The call rests on the fitted dose curve; in most records, active means well fitted curve in the direction sought with a large enough effect; inconclusive means small, poorly fitted or top-dose-only effect, or another doubt; inactive means no such curve, though single readings can be large or run the other way.

Assay: Cellular Toxicity (caspase-3) MRC-5 (AID 659)
Settings: MRC-5 cells, luminescence, normalized: DMSO 0%, 10 µM staurosporine 100%; series mostly up to 91.7 µM; caspase-3 activation: at the top concentration
Source text: NIH Chemical Genomics Center [NCGC]
NIH Molecular Libraries Screening Centers Network [MLSCN]
National Institutes of Environmental Health Sciences [NIEHS]
National Toxicology Program [NTP]
We have developed a 1536-well cell-based assay for quantitative high throughput screening (qHTS) against a number of cell lines to determine in vitro caspase 3/7 activity of small molecules. This particular assay uses the MRC-5 cell line which is derived from human normal lung fibroblasts.
NCGC Assay Protocol Summary:
The Caspase-Glo 3/7 assay (Promega) is a homogeneous method to measure caspase-3 and caspase-7 activities in cultured cells. The quantitation of caspase 3/7 activity is based on the cleavage of a peptide-aminoluciferin substrate. After caspase cleaves the substrate the free aminoluciferin is liberated and serves as the substrate of luciferase, which generates the light. The luminescent signal is proportional to amount of caspase 3/7 activity present.
Using the Caspase-Glo 3/7 assay, the amount of caspase 3/7 activity was measured in the MRC-5 line with complete culture medium following compound treatment for 16 hours. The assay was performed in opaque white 1536-well plates. In the screen, tamoxifen and staurosporine were used as positive controls. Library compounds were measured for their ability to cause the activation of caspase 3/7 in the cell line, as reflected by an increase in luminescence signal, in a concentration-dependent manner. Data were normalized to the controls for basal activity (DMSO only) and 100% stimulation (10 uM staurosporine). AC50 values were determined from concentration-response data modeled with the standard Hill equation.
qHTS protocol for caspase 3/7 assay in MRC-5 cells
[Step] [Parameter] [Value] [Description]
1. Reagent; 5 uL; 1500 MRC-5 cells/well
2. Time; 5 hr; 37 °C incubation
4. Controls; 23 nL; Tamoxifen 0.23 uM to 100 uM & staurosporine 1.4 pM to 100 uM
5. Time; 16 hr; 37 °C incubation
6. Reagent; 5 uL; Caspase-Glo 3/7 reagent
7. Time; 1 hr; Room Temperature
8. Detection; Luminescence; Viewlux plate reader
Keywords: caspase 3/7, apoptosis, MRC-5 cell line, luminescence, NTPHTS, NTPHTS_NCGC, NIEHS, EPA, DSSTox, MLSMR, MLSCN, NIH Roadmap, qHTS, NCGC

Structure (SMILES) | caspase-3 activation
C=C(C)C(=O)OCC(C)C | 0.465% (inactive)
NC(N)=S | 0.145% (inactive)
CC(=O)CCc1ccccc1 | 0.869% (inactive)
NC(=S)NNC(N)=S | 1.63% (inactive)
C=CC(=O)NC(C)C | 1.16% (inactive)
CC(C)Cc1nccs1 | -0.854% (inactive)
C[C@@H]1CC2(OC[C@]3(C)O[C@H]23)O[C@H]2C[C@@]3(C)[C@@H]4CC[C@H]5C(C)(C)C(O[C@@H]6OC[C@@H](O)[C@H](O)[C@H]6O)CC[C@@]56C[C@@]46CC[C@]3(C)[C@@H]12 (stereo not given in full) | 6.11% (inactive)
CNC(=O)N(c1ccccc1)c1ccccc1 | -1.44% (inactive)
O=C(O)c1cccc([N+](=O)[O-])c1 | 2% (inactive)
C=CCCCC | 1.78% (inactive)
FC(F)(F)c1ccccc1Cl | 0.256% (inactive)
Cc1ccc2c(c1[N+](=O)[O-])C(=O)c1ccccc1C2=O | -1.43% (inactive)
NC(=O)NC(N)=O | -1.75% (inactive)
C=C(C)C(N)=O | -3.53% (inactive)
CCCCCCO | -0.734% (inactive)
O=[N+]([O-])c1ccc(NCCO)c(OCCO)c1 | 0.531% (inactive)
C=C(C)C(=O)OCC(C)O (stereo not given) | -0.28% (inactive)
CCN(C(=O)N(CC)c1ccccc1)c1ccccc1 | 3.06% (inactive)
Cc1ccc(CO)cc1 | 0.221% (inactive)
CCCCCCCN | -0.806% (inactive)

Structure (SMILES) | caspase-3 activation
O=Cc1ccc(C(=O)O)cc1 | 1.05% (inactive)
c1ccc(Oc2ccccc2)cc1 | -1.91% (inactive)
CC(=O)Nc1ccc(C)cc1 | 0.869% (inactive)
CCc1ccccc1 | -1.02% (inactive)
Cc1ccc2ncccc2c1 | 0.753% (inactive)
O=C(Cl)c1c(Cl)cccc1Cl | 2.97% (inactive)
CC(C)(C)c1ccc(OCC2CO2)cc1 (stereo not given) | 1.87% (inactive)
CCCCC(C=O)CC (stereo not given) | 1.41% (inactive)
CCCCC(CC)CNCC(CC)CCCC (stereo not given) | -1.43% (inactive)
Nc1cc([N+](=O)[O-])ccc1C(=O)O | -2.32% (inactive)
S=C([S-])NCCNC(=S)[S-].[Zn+2] | -0.661% (inactive)
Cc1ccc(C(=O)O)cc1 | 1.26% (inactive)
O=Nc1ccc(NO)cc1 | -2.17% (inactive)
CCCC(C)CO (stereo not given) | 1.99% (inactive)
O=C1NC(=O)c2cc([N+](=O)[O-])ccc21 | -1.87% (inactive)
C=C(C)C(=O)OCCCCCCCCCC | 1.33% (inactive)
COC(=O)CCC(=O)OC | -0.594% (inactive)
C=Cc1ccccn1 | 0.252% (inactive)
Cc1cccc2cccnc12 | -0.559% (inactive)
Nc1c(Cl)cc(Cl)cc1Cl | 2% (inactive)
